What all share (experiment): DAPPL (digital affinity profiling via proximity ligation, sequencing); 10 mM Tris-HCl pH 7.5, 50 mM NaCl, 1 mM DTT, 4% glycerol, room temperature, 30 min; GST-TFs on glutathione beads, 16-mer random dsDNA library, 0.1% formaldehyde crosslink after washing; high values mean tight binding
One experiment concerns the target T1, FEV (Homo sapiens, UniProt Q99581 1-238).
T1 sequence: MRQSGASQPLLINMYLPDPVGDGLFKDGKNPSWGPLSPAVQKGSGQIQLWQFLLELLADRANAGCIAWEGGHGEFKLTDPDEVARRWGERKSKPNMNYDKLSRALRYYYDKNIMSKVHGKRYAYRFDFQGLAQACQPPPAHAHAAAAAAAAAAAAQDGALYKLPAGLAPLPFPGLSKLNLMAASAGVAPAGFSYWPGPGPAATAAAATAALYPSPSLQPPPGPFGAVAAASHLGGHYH
The following applies: protein: recombinant; tags: N-terminal GST; dsDNA, one strand shown. The method in brief: (§1)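 In yeast, human transcription factors were expressed with a GST fusion, then pulled down on glutathione beads and given DNA barcodes. Pooled with a tag-only sample, they were exposed to 200 nmole of a 16-mer random double-stranded DNA library (Tris/NaCl/DTT/glycerol buffer, room temperature, 30 min), washed, crosslinked with 0.1% formaldehyde, proximity-ligated using BsaI/T4 ligase for 1 h at 37 °C, PCR-amplified and read on an Illumina NextSeq500. Each hexamer's frequency of reads for a factor, divided by the matching frequency for the tag-only sample, gives the binding signal.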

A further experiment has as its target ETV5 (Homo sapiens, UniProt P41161 1-510). The following applies: protein: recombinant; tags: N-terminal GST; dsDNA, one strand shown. The method in brief: as §1
Another experiment has as its target HSF1 (Homo sapiens, UniProt Q00613 1-529). The following applies: protein: recombinant; tags: N-terminal GST; chain copies: 3; dsDNA, one strand shown. The procedure, abridged: as §1
The target in the next experiment is T2, SPIC (Homo sapiens, UniProt Q8N5J4 1-248).
T2 sequence: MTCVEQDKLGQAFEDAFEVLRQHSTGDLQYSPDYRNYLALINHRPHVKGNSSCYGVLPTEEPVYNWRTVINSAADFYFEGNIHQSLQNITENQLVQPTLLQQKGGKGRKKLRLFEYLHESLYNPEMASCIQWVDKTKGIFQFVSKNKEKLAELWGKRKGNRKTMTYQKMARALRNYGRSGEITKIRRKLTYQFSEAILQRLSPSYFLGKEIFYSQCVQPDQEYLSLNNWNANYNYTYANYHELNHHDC
The following applies: protein: recombinant; tags: N-terminal GST; dsDNA, one strand shown. The procedure, abridged:
as §1

Another experiment addresses ELF4 (Homo sapiens, UniProt Q99607 1-663). The following applies: protein: recombinant; tags: N-terminal GST; dsDNA, one strand shown. The method in brief: as §1
For another experiment, the target named is T3, ELK4 (Homo sapiens, UniProt P28324-2 1-405).
T3 sequence: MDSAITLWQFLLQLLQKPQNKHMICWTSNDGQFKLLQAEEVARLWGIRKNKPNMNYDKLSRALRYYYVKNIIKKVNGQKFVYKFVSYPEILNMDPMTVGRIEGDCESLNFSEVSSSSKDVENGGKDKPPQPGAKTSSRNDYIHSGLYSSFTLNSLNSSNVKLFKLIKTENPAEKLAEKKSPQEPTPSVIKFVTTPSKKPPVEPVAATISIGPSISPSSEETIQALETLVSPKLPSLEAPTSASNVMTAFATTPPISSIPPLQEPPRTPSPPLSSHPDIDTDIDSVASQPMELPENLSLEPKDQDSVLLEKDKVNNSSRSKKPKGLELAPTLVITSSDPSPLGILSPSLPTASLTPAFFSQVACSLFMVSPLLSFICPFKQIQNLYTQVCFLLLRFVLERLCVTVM
The following applies: protein: recombinant; tags: N-terminal GST; dsDNA, one strand shown. The method in brief: as §1

For the next experiment, the target named is T4, ETV2 (Homo sapiens, UniProt O00321 1-342).
T4 sequence: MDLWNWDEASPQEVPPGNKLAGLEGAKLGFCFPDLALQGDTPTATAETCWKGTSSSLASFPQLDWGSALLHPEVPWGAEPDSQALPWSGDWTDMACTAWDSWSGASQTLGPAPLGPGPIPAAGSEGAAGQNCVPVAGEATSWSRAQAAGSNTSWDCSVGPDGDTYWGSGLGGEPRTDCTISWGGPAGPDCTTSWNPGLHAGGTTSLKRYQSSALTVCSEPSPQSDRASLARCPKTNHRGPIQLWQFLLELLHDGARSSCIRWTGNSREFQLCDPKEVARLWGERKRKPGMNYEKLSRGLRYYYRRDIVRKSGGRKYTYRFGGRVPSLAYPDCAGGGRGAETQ
The following applies: protein: recombinant; tags: N-terminal GST; dsDNA, one strand shown. The procedure, abridged: as §1

The target of a further experiment is T5, ELF3 (Homo sapiens, UniProt P78545 1-371).
T5 sequence: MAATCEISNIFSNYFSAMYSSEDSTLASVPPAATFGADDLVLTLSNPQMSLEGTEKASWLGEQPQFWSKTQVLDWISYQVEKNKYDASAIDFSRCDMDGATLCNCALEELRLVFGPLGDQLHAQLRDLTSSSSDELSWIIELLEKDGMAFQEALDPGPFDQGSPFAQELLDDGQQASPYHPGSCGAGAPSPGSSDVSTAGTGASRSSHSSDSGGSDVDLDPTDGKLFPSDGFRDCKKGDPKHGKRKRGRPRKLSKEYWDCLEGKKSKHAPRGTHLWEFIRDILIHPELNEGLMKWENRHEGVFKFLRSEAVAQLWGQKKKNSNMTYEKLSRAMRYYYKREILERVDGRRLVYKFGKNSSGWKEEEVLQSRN
The following applies: protein: recombinant; tags: N-terminal GST; dsDNA, one strand shown. The method in brief: as §1

In the next experiment the target is CRX (Homo sapiens, UniProt O43186 1-299). The following applies: protein: recombinant; tags: N-terminal GST; dsDNA, one strand shown. The procedure, abridged: as §1
Chain of CRX (O43186 whole entry): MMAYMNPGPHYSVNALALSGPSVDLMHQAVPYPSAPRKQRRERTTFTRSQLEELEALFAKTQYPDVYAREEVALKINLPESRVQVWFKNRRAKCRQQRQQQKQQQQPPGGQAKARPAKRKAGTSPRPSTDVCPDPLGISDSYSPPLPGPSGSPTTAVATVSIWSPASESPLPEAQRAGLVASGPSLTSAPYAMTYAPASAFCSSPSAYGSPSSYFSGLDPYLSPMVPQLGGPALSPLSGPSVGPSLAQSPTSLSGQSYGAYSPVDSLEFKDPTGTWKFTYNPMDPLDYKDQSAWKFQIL
Another experiment addresses ETV1 (Homo sapiens, UniProt P50549 1-477). The following applies: protein: recombinant; tags: N-terminal GST; dsDNA, one strand shown. The method in brief:
as §1

The next experiment concerns the target T6, ERF (Homo sapiens, UniProt P50548 1-548).
T6 sequence: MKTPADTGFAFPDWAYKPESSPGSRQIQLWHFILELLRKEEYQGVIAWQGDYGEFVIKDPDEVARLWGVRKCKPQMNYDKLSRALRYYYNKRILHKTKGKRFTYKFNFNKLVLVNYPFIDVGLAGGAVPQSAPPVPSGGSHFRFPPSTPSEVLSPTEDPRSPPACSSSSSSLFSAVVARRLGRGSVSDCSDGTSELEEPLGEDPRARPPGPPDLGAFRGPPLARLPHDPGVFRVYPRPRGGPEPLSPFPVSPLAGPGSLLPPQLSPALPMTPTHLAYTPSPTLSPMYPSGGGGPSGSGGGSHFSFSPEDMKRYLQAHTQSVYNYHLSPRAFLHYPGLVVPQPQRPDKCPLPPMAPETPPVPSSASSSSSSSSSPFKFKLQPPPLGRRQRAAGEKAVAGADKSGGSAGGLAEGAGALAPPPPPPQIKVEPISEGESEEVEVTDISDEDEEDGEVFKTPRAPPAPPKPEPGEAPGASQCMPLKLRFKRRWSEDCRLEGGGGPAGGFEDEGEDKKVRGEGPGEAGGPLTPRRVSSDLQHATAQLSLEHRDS
The following applies: protein: recombinant; tags: N-terminal GST; dsDNA, one strand shown. The procedure, abridged:
as §1

In another experiment the target is T7, ETV3L (Homo sapiens, UniProt Q6ZN32 1-361).
T7 sequence: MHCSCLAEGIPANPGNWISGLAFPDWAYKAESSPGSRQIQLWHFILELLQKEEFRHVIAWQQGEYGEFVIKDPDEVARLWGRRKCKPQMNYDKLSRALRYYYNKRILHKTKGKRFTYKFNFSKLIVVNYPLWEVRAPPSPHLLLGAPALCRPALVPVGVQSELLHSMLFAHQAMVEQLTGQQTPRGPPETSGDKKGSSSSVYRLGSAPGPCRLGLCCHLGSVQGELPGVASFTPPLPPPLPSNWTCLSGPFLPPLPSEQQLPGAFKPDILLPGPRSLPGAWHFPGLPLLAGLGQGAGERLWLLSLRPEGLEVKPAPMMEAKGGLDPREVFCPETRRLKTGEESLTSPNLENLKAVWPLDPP
The following applies: protein: recombinant; tags: N-terminal GST; dsDNA, one strand shown. The method in brief: as §1

For the next experiment, the target named is T8, ETS2 (Homo sapiens, UniProt P15036 1-469).
T8 sequence: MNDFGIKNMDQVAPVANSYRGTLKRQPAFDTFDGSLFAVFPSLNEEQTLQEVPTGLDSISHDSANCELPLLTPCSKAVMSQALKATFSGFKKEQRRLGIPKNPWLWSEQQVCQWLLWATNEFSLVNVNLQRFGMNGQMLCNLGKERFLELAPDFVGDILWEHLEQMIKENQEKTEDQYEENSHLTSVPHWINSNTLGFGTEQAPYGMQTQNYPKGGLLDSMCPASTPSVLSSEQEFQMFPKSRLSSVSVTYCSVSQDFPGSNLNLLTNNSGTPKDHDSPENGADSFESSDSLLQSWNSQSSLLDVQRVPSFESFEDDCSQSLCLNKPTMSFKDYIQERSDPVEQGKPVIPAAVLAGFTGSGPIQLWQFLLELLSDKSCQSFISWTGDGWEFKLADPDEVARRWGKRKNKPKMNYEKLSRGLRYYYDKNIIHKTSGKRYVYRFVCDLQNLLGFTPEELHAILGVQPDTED
The following applies: protein: recombinant; tags: N-terminal GST; dsDNA, one strand shown. The method in brief:
as §1

Another experiment addresses T9, SPDEF (Homo sapiens, UniProt O95238 1-335).
T9 sequence: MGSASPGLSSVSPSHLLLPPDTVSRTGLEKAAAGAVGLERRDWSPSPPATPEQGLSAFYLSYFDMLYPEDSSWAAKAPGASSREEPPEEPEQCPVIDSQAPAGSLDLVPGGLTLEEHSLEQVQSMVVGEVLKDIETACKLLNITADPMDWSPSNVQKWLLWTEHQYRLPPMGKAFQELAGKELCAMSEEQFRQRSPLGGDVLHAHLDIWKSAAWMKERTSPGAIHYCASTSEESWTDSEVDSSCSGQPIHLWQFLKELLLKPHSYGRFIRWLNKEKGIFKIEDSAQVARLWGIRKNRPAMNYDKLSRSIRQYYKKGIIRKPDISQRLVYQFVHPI
The following applies: protein: recombinant; tags: N-terminal GST; dsDNA, one strand shown. The procedure, abridged:
as §1

The next experiment addresses T10, ETV7 (Homo sapiens, UniProt Q9Y603 1-341).
T10 sequence: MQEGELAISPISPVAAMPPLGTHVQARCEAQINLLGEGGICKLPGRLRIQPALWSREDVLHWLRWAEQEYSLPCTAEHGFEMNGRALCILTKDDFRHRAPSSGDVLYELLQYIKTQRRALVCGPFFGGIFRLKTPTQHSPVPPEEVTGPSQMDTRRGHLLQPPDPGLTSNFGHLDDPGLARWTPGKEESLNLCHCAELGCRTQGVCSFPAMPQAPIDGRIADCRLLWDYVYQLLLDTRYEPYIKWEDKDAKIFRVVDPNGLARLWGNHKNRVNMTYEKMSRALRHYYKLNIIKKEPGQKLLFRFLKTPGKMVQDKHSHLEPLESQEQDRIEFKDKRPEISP
The following applies: protein: recombinant; tags: N-terminal GST; dsDNA, one strand shown. The procedure, abridged:
as §1

For the next experiment, the target named is T11, ELF5 (Homo sapiens, UniProt Q9UKW6-2 1-255).
T11 sequence: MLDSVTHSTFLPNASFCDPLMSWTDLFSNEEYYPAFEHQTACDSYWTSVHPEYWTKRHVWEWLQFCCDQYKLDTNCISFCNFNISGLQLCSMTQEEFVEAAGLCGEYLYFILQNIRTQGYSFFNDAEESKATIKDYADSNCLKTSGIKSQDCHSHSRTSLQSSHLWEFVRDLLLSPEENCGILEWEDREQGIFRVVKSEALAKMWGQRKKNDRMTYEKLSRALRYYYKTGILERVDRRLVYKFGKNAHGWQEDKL
The following applies: protein: recombinant; tags: N-terminal GST; dsDNA, one strand shown. The procedure, abridged:
as §1

In the next experiment the target is T12, ETV3 (Homo sapiens, UniProt P41162-2 1-143).
T12 sequence: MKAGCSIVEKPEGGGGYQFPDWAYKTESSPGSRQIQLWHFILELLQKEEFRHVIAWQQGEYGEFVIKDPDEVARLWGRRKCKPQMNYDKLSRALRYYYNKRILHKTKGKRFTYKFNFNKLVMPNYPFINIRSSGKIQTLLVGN
The following applies: protein: recombinant; tags: N-terminal GST; dsDNA, one strand shown. The procedure, abridged: as §1

In another experiment the target is ETV6 (Homo sapiens, UniProt P41212 1-452). The following applies: protein: recombinant; tags: N-terminal GST; dsDNA, one strand shown. The procedure, abridged:
as §1

The values that follow come from article PMC7862700, “An all-to-all approach to the identification of sequence-specific readers for epigenetic DNA modifications on cytosine”.

Chain of ELF4 (Q99607 whole entry): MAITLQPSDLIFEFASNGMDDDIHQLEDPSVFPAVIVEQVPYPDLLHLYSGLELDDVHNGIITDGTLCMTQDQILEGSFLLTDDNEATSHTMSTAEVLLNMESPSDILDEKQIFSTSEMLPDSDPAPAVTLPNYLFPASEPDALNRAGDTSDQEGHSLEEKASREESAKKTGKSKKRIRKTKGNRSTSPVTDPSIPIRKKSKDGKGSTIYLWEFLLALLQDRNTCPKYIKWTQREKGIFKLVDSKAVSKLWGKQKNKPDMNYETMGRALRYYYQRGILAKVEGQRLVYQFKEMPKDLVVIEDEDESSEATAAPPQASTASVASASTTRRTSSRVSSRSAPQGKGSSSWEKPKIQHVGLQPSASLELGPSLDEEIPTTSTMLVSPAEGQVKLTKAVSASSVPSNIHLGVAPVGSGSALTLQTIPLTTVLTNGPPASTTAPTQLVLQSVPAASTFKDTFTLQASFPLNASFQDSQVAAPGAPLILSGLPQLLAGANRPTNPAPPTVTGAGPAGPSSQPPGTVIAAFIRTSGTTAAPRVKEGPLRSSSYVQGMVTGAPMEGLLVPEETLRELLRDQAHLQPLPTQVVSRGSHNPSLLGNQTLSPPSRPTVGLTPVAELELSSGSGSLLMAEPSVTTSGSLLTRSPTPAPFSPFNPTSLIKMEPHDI
Chain of ETV1 (P50549 whole entry): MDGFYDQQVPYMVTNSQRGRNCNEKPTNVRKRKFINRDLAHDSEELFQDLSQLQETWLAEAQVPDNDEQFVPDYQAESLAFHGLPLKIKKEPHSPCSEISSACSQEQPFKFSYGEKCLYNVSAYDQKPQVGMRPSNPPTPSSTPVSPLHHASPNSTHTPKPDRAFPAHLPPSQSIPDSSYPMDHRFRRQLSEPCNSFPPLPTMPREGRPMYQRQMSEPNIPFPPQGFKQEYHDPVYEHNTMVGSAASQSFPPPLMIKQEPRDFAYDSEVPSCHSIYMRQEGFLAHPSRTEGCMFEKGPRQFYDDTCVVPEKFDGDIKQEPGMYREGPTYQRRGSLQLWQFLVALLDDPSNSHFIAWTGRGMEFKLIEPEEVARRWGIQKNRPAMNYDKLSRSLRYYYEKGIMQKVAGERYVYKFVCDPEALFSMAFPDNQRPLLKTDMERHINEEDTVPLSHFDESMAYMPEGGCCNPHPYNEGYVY
Chain of ETV5 (P41161 whole entry): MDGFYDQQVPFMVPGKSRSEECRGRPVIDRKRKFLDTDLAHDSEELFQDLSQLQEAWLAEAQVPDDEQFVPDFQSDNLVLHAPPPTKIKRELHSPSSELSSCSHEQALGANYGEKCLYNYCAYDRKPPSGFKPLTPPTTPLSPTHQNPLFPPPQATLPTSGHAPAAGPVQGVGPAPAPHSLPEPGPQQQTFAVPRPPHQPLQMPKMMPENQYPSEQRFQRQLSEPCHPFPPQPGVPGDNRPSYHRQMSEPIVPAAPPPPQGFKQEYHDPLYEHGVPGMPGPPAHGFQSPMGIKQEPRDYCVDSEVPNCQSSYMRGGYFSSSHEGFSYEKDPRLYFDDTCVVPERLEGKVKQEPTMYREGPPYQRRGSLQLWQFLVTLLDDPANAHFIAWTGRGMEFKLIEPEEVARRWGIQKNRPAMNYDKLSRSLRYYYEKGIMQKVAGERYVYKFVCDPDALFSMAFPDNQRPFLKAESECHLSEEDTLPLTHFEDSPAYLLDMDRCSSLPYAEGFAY
Chain of HSF1 (Q00613 whole entry): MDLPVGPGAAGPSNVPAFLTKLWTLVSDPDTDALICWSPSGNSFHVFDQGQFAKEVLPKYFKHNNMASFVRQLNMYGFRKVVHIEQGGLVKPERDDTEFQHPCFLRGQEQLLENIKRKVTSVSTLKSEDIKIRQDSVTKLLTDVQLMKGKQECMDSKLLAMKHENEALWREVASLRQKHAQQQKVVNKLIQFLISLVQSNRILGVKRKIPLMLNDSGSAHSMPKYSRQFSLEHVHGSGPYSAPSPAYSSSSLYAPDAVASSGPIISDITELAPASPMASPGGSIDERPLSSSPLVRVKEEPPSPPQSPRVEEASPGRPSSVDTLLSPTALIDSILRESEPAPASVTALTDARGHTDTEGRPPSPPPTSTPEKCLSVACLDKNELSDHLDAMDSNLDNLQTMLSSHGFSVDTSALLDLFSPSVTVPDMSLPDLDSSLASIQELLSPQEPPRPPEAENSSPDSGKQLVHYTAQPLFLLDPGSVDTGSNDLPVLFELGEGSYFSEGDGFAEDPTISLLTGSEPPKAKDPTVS
Chain of ETV6 (P41212 whole entry): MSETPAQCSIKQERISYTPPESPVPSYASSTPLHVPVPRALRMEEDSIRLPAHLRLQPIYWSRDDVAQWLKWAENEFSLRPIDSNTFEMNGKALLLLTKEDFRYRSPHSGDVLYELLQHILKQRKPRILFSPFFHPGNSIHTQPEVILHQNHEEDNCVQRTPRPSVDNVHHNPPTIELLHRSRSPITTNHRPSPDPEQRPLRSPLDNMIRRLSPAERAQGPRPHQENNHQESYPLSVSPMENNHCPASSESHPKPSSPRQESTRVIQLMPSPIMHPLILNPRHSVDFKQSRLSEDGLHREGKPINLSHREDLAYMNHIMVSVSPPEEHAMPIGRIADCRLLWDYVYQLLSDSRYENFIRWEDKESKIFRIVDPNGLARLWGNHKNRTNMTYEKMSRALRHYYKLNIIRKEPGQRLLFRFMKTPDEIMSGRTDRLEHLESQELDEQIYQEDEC

CTCTGG: the binding signal with FEV is 1.33 fold enrichment (6-mer frequency, TF over GST control); with ETV5, 1.32 fold enrichment (6-mer frequency, TF over GST control); with HSF1, 1.81 fold enrichment (6-mer frequency, TF over GST control); with SPIC, 1.25 fold enrichment (6-mer frequency, TF over GST control); in the experiment with ELF4, 1.36 fold enrichment (6-mer frequency, TF over GST control); in the experiment with ELK4 it was 1.23 fold enrichment (6-mer frequency, TF over GST control). Besides, the binding signal is 1.09 fold enrichment (6-mer frequency, TF over GST control) in the experiment with ETV2; 1.37 fold enrichment (6-mer frequency, TF over GST control) with ELF3; 1.35 fold enrichment (6-mer frequency, TF over GST control) with CRX; 1.22 fold enrichment (6-mer frequency, TF over GST control) with ETV1; 1.36 fold enrichment (6-mer frequency, TF over GST control) in the experiment with ERF; 1.45 fold enrichment (6-mer frequency, TF over GST control) with ETV3L. Moreover, the binding signal with ETS2 is 1.19 fold enrichment (6-mer frequency, TF over GST control); in the experiment with SPDEF, 1.19 fold enrichment (6-mer frequency, TF over GST control); in the experiment with ETV7, 1.33 fold enrichment (6-mer frequency, TF over GST control); in the experiment with ELF5 it was 1.21 fold enrichment (6-mer frequency, TF over GST control); with ETV3, 1.31 fold enrichment (6-mer frequency, TF over GST control); with ETV6, 1.39 fold enrichment (6-mer frequency, TF over GST control).
